The source of these data is PubChem BioAssay.

One may read the inhibition as the relative decrease from the control value, in per cent.

Structures are written as SMILES. Values without a mark were called inactive. Calls of active or inactive are those of the source.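 The calls were made as follows, unless noted: active = inhibition above 50%; inactive = the rest.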

One assay in a line: antimalarial activity against Dd2 strain (AID 2302;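 active = growth inhibition above 50% at the single 2 µM test dose, taken to imply half-maximal potency below 2 µM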;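 also: 0% = DMSO untreated growth and 100% = chloroquine plus artemisinin killed control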). As to conditions: P. falciparum Dd2 in RBCs, LDH growth readout, 72 h; at 2 µM; hits give high values.
Take `c1cc(CN2CCCCC2)cc(-c2csc(-c3nc4ccccc4[nH]3)c2)c1`: the growth inhibition is 16%.

In the case of `CC(=NNC(=S)NCCc1ccccc1)c1ccccn1`, the growth inhibition was 99% (active).

On to `CN1CCCC(CN2CCN(Cc3cccc(-c4ccc(-c5nc6ccccc6[nH]5)s4)c3)CC2)C1` (stereo not given), for which the growth inhibition is 99% (active).

Turning to `CN1CCN(c2ccc3nc(-c4ccc5nc(-c6ccc(O)cc6)[nH]c5c4)[nH]c3c2)CC1`, the growth inhibition was 100% (active).

`CCOc1ccc2c(NN=Cc3ccccc3OC)cc(C)nc2c1`: the growth inhibition is 93% (active).

Regarding `CO/C(=C\C=C\c1cc2cc(Cl)c(Cl)cc2[nH]1)C(=O)Nc1ccc(NCCN(C)C)nc1`, the growth inhibition is 56% (active).

With `CCN(CC)CCN(Cc1ccc(-c2ccc(C(F)(F)F)cc2)cc1)C(=O)Cn1c(CCc2cc(F)ccc2F)nc(=O)c2ccccc21`, the growth inhibition is 52% (active).

As to `Nc1ncc(-c2ccccc2)cc1-c1cccc2ncccc12`, the growth inhibition was 99% (active).

In the case of `Cc1nc(-c2cccc(Nc3nccc(NCC(O)c4cccc(F)c4)n3)c2)cs1` (stereo not given), the growth inhibition is 59% (active).

Take `Cc1cnc(Nc2ccccc2)nc1NCCC(=O)Nc1ccccc1`: the growth inhibition is 7%.

For the compound `Cc1cccc2[nH]c(-c3cccc(-c4cccc(NC(=O)C(C)CN5CCN(C)CC5)c4)c3)nc12` (stereo not given), the growth inhibition was 99% (active).

For `O=C(Nc1ccc(NC2=NCCN2)cc1)c1ccc(C(=O)Nc2ccc(NC3=NCCN3)cc2)cc1`, the growth inhibition is 86% (active).

Take `Cc1onc(-c2ccccc2)c1-c1nc(NCc2ccccc2Cl)no1`: the growth inhibition is 92% (active).

Turning to `O=C(NCc1ccccc1)c1nn(CCCN2CCC(N3CCCC3)CC2)cc1-c1ccc(Cl)c(Cl)c1`, the growth inhibition was 89% (active).

With `O=C(Cc1cccc(Cl)c1)N1CCc2cc3nccc(N4CCN5CCC[C@H]5C4)c3cc21`, the growth inhibition was 4%.

Turning to `Cn1cncc1C(=O)Nc1cccc(-c2ccc(-c3nc4ccccc4[nH]3)cc2)c1`, the growth inhibition was 11%.

As to `CNS(=O)(=O)Cc1ccc(Nc2nccc(Nc3cccc4c3cnn4C(=O)Nc3ccccc3)n2)cc1`, the growth inhibition is 5%.

`Cc1nc(N)nc(N)c1-c1ccc(Br)c([N+](=O)[O-])c1`: the growth inhibition is 2%.

In the case of `O=C(Nc1ccc(Cl)cc1)c1ccc(CN2CCCN(CC3CCCCC3)CC2)cc1`, the growth inhibition is 42%.

`CCNc1cc(C(=O)N[C@@H](Cc2ccccc2)[C@H](O)CN[C@H](C)C(C)(C)C)cc(N2CCCCS2(=O)=O)c1`: the growth inhibition is 41%.

For `CC(=O)Nc1cccc(-c2cnc(N)c3cc(-c4ccc5c(c4)OCO5)ccc23)c1`, the growth inhibition was 93% (active).

`CCCCCCCN1CC[C@@H](CCCc2ccnc3ccc(OCCC4CCNCC4)cc23)[C@@H](CC)C1`: the growth inhibition was 100% (active).

For `CC1(C)N=C(N)N=C(N)N1OCCSCc1cc(Cl)sc1Cl`, the growth inhibition was 72% (active).

Turning to `Cc1cc(N[C@@H](CC(C)C)C(=O)Nc2ccccc2)nc(NCCc2ccccc2)n1`, the growth inhibition is 87% (active).

Turning to `CN1CCN(CCCN(Cc2csc(-c3ccc(CNCc4ccccc4)cc3)n2)C(=O)c2cc(F)cc(F)c2)CC1`, the growth inhibition was 53% (active).

For the compound `COCCN1CCC(CNCC(C)(C)c2nc(-c3ccc(Cl)c(O)c3)c(-c3ccncc3)[nH]2)CC1`, the growth inhibition was 2%.

For `O=C(NC1CCN(CCC(NC(=O)c2ccccc2)c2ccc(Cl)c(Cl)c2)CC1)c1ccc(Cl)cc1` (stereo not given), the growth inhibition is 36%.

As to `O=C(NCc1cccs1)[C@H](Cc1ccccc1)Nc1ccnc(NCC2CCCCC2)n1`, the growth inhibition was 67% (active).

Regarding `c1cc(Nc2nc(-c3ccc(-c4csc(Nc5ccncc5)n4)cc3)cs2)ccn1`, the growth inhibition is 99% (active).

On to `C=CCN(c1ccc(OC)cc1)S(=O)(=O)c1ccc(Cl)c(C(=O)Nc2cccc(C#N)c2)c1`, for which the growth inhibition was 73% (active).

As for `Cn1cncc1C(=O)Nc1cccc(-c2ccc(-c3nc4ccccc4[nH]3)s2)c1`, the growth inhibition was 25%.

Regarding `c1ccc2c(CNc3nc(NCC4CCCCC4)nc4nc[nH]c34)cccc2c1`, the growth inhibition was 44%.

For `CCC1N=C(N)N=C(N)N1OCc1cccc2ccccc12` (stereo not given), the growth inhibition is 1%.

As to `CC(C)c1ccc(CN2CCCCC(NC(=O)c3cc(-c4cccc(F)c4)cs3)C2)cc1` (stereo not given), the growth inhibition was 13%.

Consider `COc1cc(C2CCN(CCCCNC(=O)c3ccc(NC(=O)c4ccc(Cl)c(Cl)c4)cc3)CC2)ccc1OC(C)C`, for which the growth inhibition was 96% (active).

As to `CN(C)CC(=O)NCC(NCCCNc1cc(=O)c2ccccc2[nH]1)c1cc(Br)cc(Br)c1` (stereo not given), the growth inhibition was 2%.

As to `COc1cc(Cc2cnc(N)nc2N)ccc1OCC(=O)Nc1ccc(C)cc1`, the growth inhibition is 18%.

Take `CCOc1c(CNCCCNc2cc(=O)c3ccccc3[nH]2)cc(I)cc1OC`: the growth inhibition is 6%.

For `COC(=O)Nc1cc(C(F)(F)F)ccc1N1CCCC(NS(=O)(=O)c2ccc(C(C)(C)C)cc2)C1` (stereo not given), the growth inhibition is 90% (active).

As to `CCCCCCCN1CC[C@@H](CCC(O)c2ccnc3ccc(OC)cc23)[C@@H](CC)C1` (stereo not given in full), the growth inhibition is 93% (active).

The next assay can be described thus: human hepatoma cell viability loss – ATP luminescence, cytotoxicity control for P. falciparum antimalarial project, primary screen (AID 2303).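 Also: 0% = DMSO wells and 100% = digitonin-killed cells.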 To be noted: HepG2 viability, 24-48 h, at 10 µM, hits give high values.
On to `c1cc(CN2CCCCC2)cc(-c2csc(-c3nc4ccccc4[nH]3)c2)c1`, for which the inhibition is 26%.

Consider `CC(=NNC(=S)NCCc1ccccc1)c1ccccn1`, for which the inhibition was 73% (active).

As for `CN1CCCC(CN2CCN(Cc3cccc(-c4ccc(-c5nc6ccccc6[nH]5)s4)c3)CC2)C1` (stereo not given), the inhibition is 52% (active).

On to `CN1CCN(c2ccc3nc(-c4ccc5nc(-c6ccc(O)cc6)[nH]c5c4)[nH]c3c2)CC1`, for which the inhibition was -11%.

As to `CCOc1ccc2c(NN=Cc3ccccc3OC)cc(C)nc2c1`, the inhibition was 11%.

As for `CO/C(=C\C=C\c1cc2cc(Cl)c(Cl)cc2[nH]1)C(=O)Nc1ccc(NCCN(C)C)nc1`, the inhibition is 27%.

In the case of `CCN(CC)CCN(Cc1ccc(-c2ccc(C(F)(F)F)cc2)cc1)C(=O)Cn1c(CCc2cc(F)ccc2F)nc(=O)c2ccccc21`, the inhibition is 42%.

Turning to `Nc1ncc(-c2ccccc2)cc1-c1cccc2ncccc12`, the inhibition is 82% (active).

Take `Cc1nc(-c2cccc(Nc3nccc(NCC(O)c4cccc(F)c4)n3)c2)cs1` (stereo not given): the inhibition is 39%.

Take `Cc1cnc(Nc2ccccc2)nc1NCCC(=O)Nc1ccccc1`: the inhibition was 10%.

With `Cc1cccc2[nH]c(-c3cccc(-c4cccc(NC(=O)C(C)CN5CCN(C)CC5)c4)c3)nc12` (stereo not given), the inhibition was 17%.

On to `O=C(Nc1ccc(NC2=NCCN2)cc1)c1ccc(C(=O)Nc2ccc(NC3=NCCN3)cc2)cc1`, for which the inhibition is 15%.

Regarding `Cc1onc(-c2ccccc2)c1-c1nc(NCc2ccccc2Cl)no1`, the inhibition was 2%.

On to `O=C(NCc1ccccc1)c1nn(CCCN2CCC(N3CCCC3)CC2)cc1-c1ccc(Cl)c(Cl)c1`, for which the inhibition was 29%.

Take `O=C(Cc1cccc(Cl)c1)N1CCc2cc3nccc(N4CCN5CCC[C@H]5C4)c3cc21`: the inhibition is 14%.

On to `Cn1cncc1C(=O)Nc1cccc(-c2ccc(-c3nc4ccccc4[nH]3)cc2)c1`, for which the inhibition is -5%.

For `CNS(=O)(=O)Cc1ccc(Nc2nccc(Nc3cccc4c3cnn4C(=O)Nc3ccccc3)n2)cc1`, the inhibition is 45%.

For `Cc1nc(N)nc(N)c1-c1ccc(Br)c([N+](=O)[O-])c1`, the inhibition was 64% (active).

With `O=C(Nc1ccc(Cl)cc1)c1ccc(CN2CCCN(CC3CCCCC3)CC2)cc1`, the inhibition was 48%.

As to `CCNc1cc(C(=O)N[C@@H](Cc2ccccc2)[C@H](O)CN[C@H](C)C(C)(C)C)cc(N2CCCCS2(=O)=O)c1`, the inhibition is 4%.

Consider `CC(=O)Nc1cccc(-c2cnc(N)c3cc(-c4ccc5c(c4)OCO5)ccc23)c1`, for which the inhibition was 100% (active).

Turning to `CCCCCCCN1CC[C@@H](CCCc2ccnc3ccc(OCCC4CCNCC4)cc23)[C@@H](CC)C1`, the inhibition is 94% (active).

For `CC1(C)N=C(N)N=C(N)N1OCCSCc1cc(Cl)sc1Cl`, the inhibition is 70% (active).

With `Cc1cc(N[C@@H](CC(C)C)C(=O)Nc2ccccc2)nc(NCCc2ccccc2)n1`, the inhibition is -4%.

On to `CN1CCN(CCCN(Cc2csc(-c3ccc(CNCc4ccccc4)cc3)n2)C(=O)c2cc(F)cc(F)c2)CC1`, for which the inhibition is 60% (active).

Take `COCCN1CCC(CNCC(C)(C)c2nc(-c3ccc(Cl)c(O)c3)c(-c3ccncc3)[nH]2)CC1`: the inhibition was -15%.

For `O=C(NC1CCN(CCC(NC(=O)c2ccccc2)c2ccc(Cl)c(Cl)c2)CC1)c1ccc(Cl)cc1` (stereo not given), the inhibition was 17%.

Regarding `O=C(NCc1cccs1)[C@H](Cc1ccccc1)Nc1ccnc(NCC2CCCCC2)n1`, the inhibition was 5%.

Consider `c1cc(Nc2nc(-c3ccc(-c4csc(Nc5ccncc5)n4)cc3)cs2)ccn1`, for which the inhibition is 91% (active).

Consider `C=CCN(c1ccc(OC)cc1)S(=O)(=O)c1ccc(Cl)c(C(=O)Nc2cccc(C#N)c2)c1`, for which the inhibition is 6%.

Take `Cn1cncc1C(=O)Nc1cccc(-c2ccc(-c3nc4ccccc4[nH]3)s2)c1`: the inhibition was -3%.

Turning to `c1ccc2c(CNc3nc(NCC4CCCCC4)nc4nc[nH]c34)cccc2c1`, the inhibition is -2%.

Regarding `CCC1N=C(N)N=C(N)N1OCc1cccc2ccccc12` (stereo not given), the inhibition is 66% (active).

On to `CC(C)c1ccc(CN2CCCCC(NC(=O)c3cc(-c4cccc(F)c4)cs3)C2)cc1` (stereo not given), for which the inhibition is 6%.

Regarding `COc1cc(C2CCN(CCCCNC(=O)c3ccc(NC(=O)c4ccc(Cl)c(Cl)c4)cc3)CC2)ccc1OC(C)C`, the inhibition is 45%.

On to `CN(C)CC(=O)NCC(NCCCNc1cc(=O)c2ccccc2[nH]1)c1cc(Br)cc(Br)c1` (stereo not given), for which the inhibition is 6%.

With `COc1cc(Cc2cnc(N)nc2N)ccc1OCC(=O)Nc1ccc(C)cc1`, the inhibition was 10%.

With `CCOc1c(CNCCCNc2cc(=O)c3ccccc3[nH]2)cc(I)cc1OC`, the inhibition is -4%.

Turning to `COC(=O)Nc1cc(C(F)(F)F)ccc1N1CCCC(NS(=O)(=O)c2ccc(C(C)(C)C)cc2)C1` (stereo not given), the inhibition is -8%.

In the case of `CCCCCCCN1CC[C@@H](CCC(O)c2ccnc3ccc(OC)cc23)[C@@H](CC)C1` (stereo not given in full), the inhibition is 34%.
